The source of these data is PubChem BioAssay (EPA / NIEHS).

Each structure is given as a SMILES string. Results filed as inconclusive are left out. The source made the active and inactive calls. How the source made its calls: active means hit-call score of the fitted dose curve at least 0.9, where 1 is the maximum; inconclusive means response in the unintended direction; inactive means score below 0.9.

Read-out in the assay: xenobiotic metabolism (CYP1A1), CYP1A1 (gene 1543)
The experiment in a line: CLD_CYP1A1_6hr: CellzDirect (CLD) Gene Expression Assay for xenobiotic metabolism (CYP1A1) at 6 hours (AID 2283661).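 On AC50: potency for transcript induction above DMSO vehicle baseline.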 How it is done: CLD_6hr is a cell-based, multiplexed-readout assay that uses hepatocyte, a human liver primary cell, with measurements taken at 6 hours after chemical dosing in a 96-well plate.CLD_CYP1A1_6hr is one of 16 assay component(s) measured or calculated from the CLD_6hr assay. It is designed to make measurements of mRNA induction, a form of inducible reporter, as detected with chemiluminescence signals by Quantitative Nuclease Protection Assay (qNPA) technology.Data from the assay component CLD_CYP1A1_6hr was analyzed at the endpoint, CLD_CYP1A1_6hr, in the positive analysis fitting direction relative to DMSO as the negative control and baseline of activity. Using a type of inducible reporter, gain-of-signal activity can be used to understand changes in the reporter gene as they relate to the gene CYP1A1. Furthermore, this assay endpoint can be referred to as a primary readout. To generalize the intended target to other relatable targets, this assay endpoint is annotated to the cyp intended target family, where subfamily is xenobiotic metabolism.
Human hepatocyte cultures were treated daily for two consecutive days with fresh dosing solutions containing appropriate concentrations of the 320 ToxCast chemicals (chemical identities were blinded to CellzDirect and other ToxCast collaborators), vehicle control (0.2% DMSO), and positive control inducers as summarized in Table 1. Due to the large number of treatment groups and chemicals examined, the ToxCast chemicals were divided into two groups (spanning two independent cultures of hepatocytes from separate donor preparations (Hu778: ToxCast plates 1 and 2; Hu776: ToxCast plates 3 and 4). Each preparation of human hepatocyte cultures was treated with respective vehicle control, medium only control, set of six positive controls/reference chemicals for the five hepatic receptor pathways, and a subset of eight of the ToxCast chemicals (indoxacarb, pyrithiobac-sodium, norflurazon, cyhalofop-butyl, methomyl, thiram, acetochlor, and propiconazole). These replicate data, coupled with internal replicates designed within the blinded ToxCast chemical library, provided additional data to evaluate interindividual differences between hepatocyte preparations and their potential impact on chemical profiles.Cell morphology and integrity were evaluated using phase-contrast microscopy as an indicator of hepatocyte cell health (Tyson & Green, 1987). Cultures for each treatment group (i.e., media, vehicle [0.2% DMSO], positive control inducers [multiple concentrations], and the ToxCast chemicals [multiple concentrations]) were observed and cell morphology was assessed relative to vehicle control cultures at each harvest time point (0, 6, 24, or 48 h). […] Images were evaluated at the conclusion of the study to assess changes in cell integrity and account for the effects of chemical exposure on uncharacteristic changes in concentration-dependent gene expression profiles. The results from these determinations of apparent cytotoxicity were annotated (yes/no) alongside the corresponding qNPA data for reference.At the conclusion of each treatment period, hepatocyte cultures (96-well) were washed with 1 volume of HBSS, lysed by addition of 25 ul ArrayPlate lysis buffer (HTG, Tucson, AZ), and 70 ul/well of Denaturation Oil, denatured by incubation at 95C for 10 min, and frozen at approximately -70C until analysis by nuclease protection assay (qNPA) (Roberts et al., 2007). For qNPA analysis, cell lysates were thawed at 50C for approximately 30 min, qNPA probes were added, and samples were incubated at 95C for 10 min to begin the detection process by denaturing the target RNA, dissociating the duplexes and secondary structure hybridization. At the conclusion of the hybridization period, S1 nuclease reagent was added to each sample to digest all nonprotected nucleotides at 50C for 60-90 min. […]
Usually AC50 stands for the concentration giving half of the maximal activity seen. Regarding `Cc1cc(C2CC2)nc(Nc2ccccc2)n1`, the half-maximal activity concentration (AC50) is 2.2 µM (active).

As for `CC(Oc1cccc(Cl)c1)C(=O)O` (stereo not given), the call was inactive.

Take `Cc1nn(-c2cc(NS(C)(=O)=O)c(Cl)cc2Cl)c(=O)n1C(F)F`: the outcome was inactive.

Regarding `CC(COc1ccc(Oc2ccccc2)cc1)Oc1ccccn1` (stereo not given), the call was inactive.

Regarding `CCc1cnc(C2=NC(C)(C(C)C)C(=O)N2)c(C(=O)O)c1` (stereo not given), the compound was called inactive.

In the case of `COP(=O)(OC)OC(Br)C(Cl)(Cl)Br` (stereo not given), the call was inactive.

For the compound `CCOP(=S)(OCC)Oc1ccc2c(C)c(Cl)c(=O)oc2c1`, the outcome was inactive.

Turning to `C[Si](Cn1cncn1)(c1ccc(F)cc1)c1ccc(F)cc1`, the half-maximal activity concentration (AC50) was 20 µM (active).

As to `CNC(=O)ON=C(C)SC`, the compound was classed as inactive.

Consider `CC1=NNC(=O)N(/N=C/c2cccnc2)C1`, for which the AC50 was 20 µM (active).

With `CCOP(=S)(OCC)Oc1ccc([N+](=O)[O-])cc1`, the AC50 is 3.67 µM (active).

Consider `CNC(=O)Oc1cccc2c1OC(C)(C)O2`, for which the concentration at half-maximal activity (AC50) is 2.94 µM (active).

As to `CCCOCC(=Nc1ccc(Cl)cc1C(F)(F)F)n1ccnc1`, the half-maximal activity concentration (AC50) is 1.9 µM (active).

Consider `CCOP(=O)(SC(C)CC)N1CCSC1=O` (stereo not given), for which the result was inactive.

Take `CNc1cnn(-c2cccc(C(F)(F)F)c2)c(=O)c1Cl`: the AC50 is 3.97 µM (active).

For the compound `CSC1=N[C@@](C)(c2ccccc2)C(=O)N1Nc1ccccc1`, the half-maximal activity concentration (AC50) is 0.00477 µM (active).

On to `COP(=O)(NC(C)=O)SC` (stereo not given), for which the compound was called inactive.

For the compound `CCCSP(=O)(OCC)Oc1ccc(Br)cc1Cl` (stereo not given), the half-maximal activity concentration (AC50) was 10.2 µM (active).

Consider `CSc1nc(NC(C)C)nc(NC(C)C)n1`, for which the AC50 is 3.97 µM (active).

`CC(C)N(C(=O)SCC(Cl)=C(Cl)Cl)C(C)C`: the compound was called inactive.

On to `CCCCSP(=O)(SCCCC)SCCCC`, for which the concentration at half-maximal activity (AC50) was 2.38 µM (active).

With `Cc1ccn2nc(S(=O)(=O)Nc3c(F)cccc3F)nc2n1`, the result was inactive.

On to `CN(C)C(=O)Nc1cccc(C(F)(F)F)c1`, for which the compound was called inactive.

As for `Nc1nc(N)nc(NC2CC2)n1`, the result was inactive.

As for `CCOP(=O)(OCC)Oc1cc(C)nc(C(C)C)n1`, the result was inactive.

With `CC(C)=CC1C(C(=O)OCN2C(=O)C3=C(CCCC3)C2=O)C1(C)C` (stereo not given), the call was inactive.

Turning to `C#CCC1=C(C)C(OC(=O)C2C(C=C(C)C)C2(C)C)CC1=O` (stereo not given), the compound was classed as inactive.

For the compound `FC(F)C(F)(F)OCC(Cn1cncn1)c1ccc(Cl)cc1Cl` (stereo not given), the half-maximal activity concentration (AC50) is 2.47 µM (active).

`CCOP(=S)(Oc1cnc(C(C)(C)C)nc1)OC(C)C` (stereo not given): the AC50 was 2.24 µM (active).

With `CC(C)[C@H](C(=O)O[C@H](C#N)c1cccc(Oc2ccccc2)c1)c1ccc(Cl)cc1`, the result was inactive.

Turning to `CCC(=O)Nc1ccc(Cl)c(Cl)c1`, the concentration at half-maximal activity (AC50) was 20 µM (active).

As for `CCOP(=S)(OCC)OC(Cl)C(Cl)(Cl)Cl` (stereo not given), the compound was classed as inactive.

Regarding `COc1cccc(C(=O)NN(C(=O)c2cc(C)cc(C)c2)C(C)(C)C)c1C`, the outcome was inactive.

As to `CCCCOC(=O)[C@@H](C)Oc1ccc(Oc2ccc(C#N)cc2F)cc1`, the compound was classed as inactive.

As for `CON=C(C(=O)OC)c1ccccc1CON=C(C)c1cccc(C(F)(F)F)c1`, the compound was called inactive.

Regarding `CCC(=NOC/C=C/Cl)C1=C(O)CC(C2CCOCC2)CC1=O` (stereo not given), the compound was classed as inactive.

Take `CC(C1CC1)C(O)(Cn1cncn1)c1ccc(Cl)cc1` (stereo not given): the AC50 is 0.0103 µM (active).

With `Nc1c(Cl)cc([N+](=O)[O-])cc1Cl`, the half-maximal activity concentration (AC50) is 34.5 µM (active).

For `CCOP(=S)(OCC)SCCSCC`, the concentration at half-maximal activity (AC50) was 4.01 µM (active).

Take `CCOC(=O)COc1cc(-c2nn(C)c(OC(F)F)c2Cl)c(F)cc1Cl`: the compound was classed as inactive.
